PNC inhibitor – blocks assembly of the perinucleolar compartment | PC3M PTB-GFP, PNC prevalence imaging, 16 h; hits give low values | activity change (PNC), negative = inhibition, % at 10 µM | actives 3.1% (n = 140,000);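 active = readout at or below -70, meaning at least 70% loss of cells showing the perinucleolar compartment, a nuclear body marking cancer cells; inconclusive = readout between -30 and a set limit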;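 note: plate controls were DMSO wells for no effect and camptothecin positive control wells for full effect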
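Read-out is percentage of cells bearing a perinucleolar compartment, from automated 20x imaging of fixed, Hoechst-stained PC3M PTB-GFP cells. Cells were seeded 4 h, then exposed 16 h to compound (23 nl of library stock) in duplicate plates.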
KDM4E inh – inhibitors of human JMJD2E histone demethylase. JMJD2E catalytic domain, FDH-coupled NADH fluorescence (FDH is formaldehyde dehydrogenase). actives 1.6% (n = 230,000). B2RXH2. Potency, µM (series often up to 57.1 µM), without a hit: top-dose activity change, negative = inhibition, hits mostly inhibitors;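 note: potency is the fitted concentration of half-maximal effect; 0% = wells with enzyme and -100% = buffer wells without enzyme; nearly all actives have a fitted effect of over 50% in size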
HPGD inh – HPGD (human) dehydrogenase inhibition | AID 894 | P15428 | Potency, µM, without a hit: at the top dose activity change, negative = inhibition, hits mostly inhibitors | actives 4.3% (n = 150,000) | purified HPGD, NADH fluorescence kinetic, PGE2 substrate; note: potency is the fitted concentration of half-maximal effect
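20 nM HPGD preincubated 15 min at room temperature with compound in 50 mM Tris-HCl pH 8, 0.01% Tween 20. Started with 1 mM NAD+ and 30 uM prostaglandin E2; NADH fluorescence (360/450 nm) read 5 times over 30-s intervals, last minus first.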
ALDH1A1 block – ALDH1A1 (human) enzyme inhibition; P00352; Purified ALDH1A1, NADH fluorescence, propionaldehyde substrate; Potency, µM (top dose mostly 75.3 µM), for inactives: at the top dose activity, negative = inhibition, actives largely listed as inhibitors; actives 7.3% (n = 220,000); AID 1030;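 note: potency is the fitted concentration of half-maximal effect; plate controls were no enzyme wells and a reference inhibitor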
Target sequence (P00352 whole entry, looked up): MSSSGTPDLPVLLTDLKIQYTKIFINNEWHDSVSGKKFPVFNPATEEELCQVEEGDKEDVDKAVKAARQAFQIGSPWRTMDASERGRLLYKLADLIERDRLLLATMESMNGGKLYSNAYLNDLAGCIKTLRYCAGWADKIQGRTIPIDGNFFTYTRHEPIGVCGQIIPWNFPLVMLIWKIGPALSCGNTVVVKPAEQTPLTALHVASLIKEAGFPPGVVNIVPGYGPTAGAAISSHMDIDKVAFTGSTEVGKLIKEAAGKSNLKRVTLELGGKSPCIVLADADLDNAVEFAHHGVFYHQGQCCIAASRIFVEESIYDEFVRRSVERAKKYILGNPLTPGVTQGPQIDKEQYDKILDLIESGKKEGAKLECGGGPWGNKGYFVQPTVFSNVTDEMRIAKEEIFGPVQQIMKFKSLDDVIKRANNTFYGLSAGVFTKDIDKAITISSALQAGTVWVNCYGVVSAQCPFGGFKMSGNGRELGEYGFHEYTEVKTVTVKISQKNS
* = called active by the depositor; [ ] = dose if it differs, or a comment. The list is not random: actives were taken first. Their share in the collection is about 11%. Unless noted, calls come from the whole dose curve; as a rule, active = well fitted inhibition curve with a large enough effect (not every such curve was filed as active); inconclusive = small, poorly fitted or top-dose-only effect, or another doubt; inactive = no such curve, though single readings can be large or run the other way. Unless noted, % is set by controls: 0 for no effect and ±100 for the full control effect.

`CCC(NC(=O)c1ccccc1NC(=O)c1ccccc1)C(=O)NNC(=O)c1cccnc1` (stereo unspecified) gave KDM4E inh -7% and ALDH1A1 block inconclusive.
For COc1ccc(-c2nc3ccccc3c(=O)n2CCCn2ccnc2)cc1 the results were PNC inhibitor inconclusive, KDM4E inh 7%, HPGD inh -16% and ALDH1A1 block 14µM*.
`CCCNC(=O)c1ccc(N(Cc2ccccc2)S(C)(=O)=O)cc1` gave PNC inhibitor -112*, KDM4E inh 3%, HPGD inh -12% and ALDH1A1 block 11%.
CC1Cc2ccccc2N1C(=O)CSc1ccccc1 (stereo unspecified) was read as PNC inhibitor 33, KDM4E inh -3%, HPGD inh -22% and ALDH1A1 block 18µM*.
Screening CCOc1ccccc1-n1c(SCC(=O)N2CCCc3ccccc32)nnc1-c1cccnc1 returned PNC inhibitor 21, KDM4E inh -1%, HPGD inh -1% and ALDH1A1 block 13µM*.
Screening CC(=O)Nc1ccc2nc(NC(=O)CCc3ccccc3)sc2c1 returned KDM4E inh 10% and ALDH1A1 block 12%.
`Cc1ccccc1OC(=O)n1c(=S)oc2cc(Cl)ccc21` gave PNC inhibitor -15, KDM4E inh 28µM*, HPGD inh inconclusive and ALDH1A1 block 7.1µM*.
`COc1ccc(OCCNS(=O)(=O)c2ccc3oc4ccccc4c3c2)cc1` gave PNC inhibitor 10, KDM4E inh -2%, HPGD inh -21% and ALDH1A1 block 4%.
COC(=O)Sc1nnc(-c2ccc(Br)cc2)o1 was read as PNC inhibitor 12, KDM4E inh inconclusive, HPGD inh 22µM* and ALDH1A1 block 8.9µM*.
For COCCNC(=O)c1ccc(NC(C)=O)cc1 the results were PNC inhibitor -21, KDM4E inh 2%, HPGD inh 20µM* and ALDH1A1 block -2%.
O=C(c1cnccn1)N1CCC2(CCCN(c3ccccn3)C2)CC1 was read as HPGD inh -8% and ALDH1A1 block 2%.
Screening Cc1cc(C)c(C#N)c(SCc2ccccc2)n1 returned PNC inhibitor 25, KDM4E inh -3%, HPGD inh -15% and ALDH1A1 block inconclusive.
CCCN(C(=O)c1ccco1)c1nnc(-c2ccccc2C)s1 was read as KDM4E inh 10% and ALDH1A1 block 8.9µM*.
CC(/C=N/NC(=O)c1cccs1)=C\c1ccco1 was read as KDM4E inh inconclusive and ALDH1A1 block 7.9µM*.
For CC(=O)OCCCNc1cc(SCc2ccco2)c2nonc2c1[N+](=O)[O-] the results were PNC inhibitor 32, KDM4E inh -19%, HPGD inh 7.9µM* and ALDH1A1 block 7.9µM*.
Screening CNC(=S)N/N=C/c1cn(CCOc2ccccc2OC)c2ccccc12 returned PNC inhibitor inconclusive, KDM4E inh inconclusive, HPGD inh -15% and ALDH1A1 block -3%.
Screening O=C(Nc1ccc(NS(=O)(=O)c2ccccc2)cc1)c1cccnc1 returned KDM4E inh 6% and ALDH1A1 block inconclusive.
S=C(Nc1cccc(Cl)c1)N1CCN(Cc2ccccc2)CC1 was read as PNC inhibitor -80*, KDM4E inh 9%, HPGD inh -12% and ALDH1A1 block -9%.
`O=C(NC(=S)Nc1nc(-c2cccc([N+](=O)[O-])c2)cs1)c1ccccc1Cl` gave KDM4E inh 3% and ALDH1A1 block 17%.
For O=C(O)[C@@H]1[C@H](C(=O)O)[C@H]2C(=O)C=C[C@H]1N2Cc1ccccc1 the results were HPGD inh -6% and ALDH1A1 block -10%[13.5 µM].
COc1ccc(N2C(=O)CC(N3CCN(Cc4ccc5c(c4)OCO5)CC3)C2=O)cc1 (stereo unspecified) was read as KDM4E inh -5% and ALDH1A1 block 28µM*.
For O=C(Oc1c(CN2CCOCC2)cc(Cl)c2cccnc12)c1cccs1 the results were KDM4E inh 25µM* and ALDH1A1 block inconclusive.
Screening Cc1cccc(/C(N)=N/OC(=O)Cc2ccccc2)c1 returned KDM4E inh -1% and ALDH1A1 block 9%.
`Cn1c(CN2CCCC(C(=O)c3ccc4c(c3)OCO4)C2)nc2ccccc21` (stereo unspecified) gave KDM4E inh inconclusive and ALDH1A1 block 28µM*.
Screening N/C(=N\OC(=O)Oc1ccccc1)c1ccc([N+](=O)[O-])cc1 returned PNC inhibitor -121*, KDM4E inh -20%, HPGD inh -2% and ALDH1A1 block 1%.

Source: PubChem
